# Shown are actives, neighbours in structure and some others; about 1.3% of the full set was active somewhere.
# RN4220 kill = kills Staphylococcus aureus RN4220. S. aureus RN4220 growth, OD600, 16 h. hit rate 0.33% among 330,000. inhibition, % (concentration not given with the values); in the data active means inhibition above about 85%;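 further: plate controls were untreated cells for no effect and reference antibiotic for full effect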
# ugtP null kill = kills S. aureus RN4220 lacking UgtP | S. aureus RN4220 ugtP deletion, OD600 growth, 16 h | hit rate 0.54% among 330,000 | AID 1259309 | growth inhibition, % (no concentration beside the values); in the data active means growth inhibition above about 68%;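 further: plate controls were untreated wells for no effect and antibiotic for full effect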
# PfHsp40 rescue = rescue of PfHsp40-mediated yeast toxicity | S. cerevisiae expressing PfHsp40, growth rescue, ATP luminescence | growth rescue, % at 12.5 µM | hit rate 0.68% among 340,000 | AID 504582; in the data active means growth rescue above about 28%, passing the limit was not always enough;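 further: yeast W303a lacking pdr1 and pdr3 grown in galactose medium; growth measured after three days at 30 °C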
# TcdB GH inh = blocks C. difficile toxin B glycohydrolase activity | P18177 | TcdB glycohydrolase enzymatic assay, plate reader | inhibition, % at 9.99 µM | hit rate 0.24% among 350,000; in the data active means inhibition above about 10%
# Target sequence (P18177 whole entry, looked up): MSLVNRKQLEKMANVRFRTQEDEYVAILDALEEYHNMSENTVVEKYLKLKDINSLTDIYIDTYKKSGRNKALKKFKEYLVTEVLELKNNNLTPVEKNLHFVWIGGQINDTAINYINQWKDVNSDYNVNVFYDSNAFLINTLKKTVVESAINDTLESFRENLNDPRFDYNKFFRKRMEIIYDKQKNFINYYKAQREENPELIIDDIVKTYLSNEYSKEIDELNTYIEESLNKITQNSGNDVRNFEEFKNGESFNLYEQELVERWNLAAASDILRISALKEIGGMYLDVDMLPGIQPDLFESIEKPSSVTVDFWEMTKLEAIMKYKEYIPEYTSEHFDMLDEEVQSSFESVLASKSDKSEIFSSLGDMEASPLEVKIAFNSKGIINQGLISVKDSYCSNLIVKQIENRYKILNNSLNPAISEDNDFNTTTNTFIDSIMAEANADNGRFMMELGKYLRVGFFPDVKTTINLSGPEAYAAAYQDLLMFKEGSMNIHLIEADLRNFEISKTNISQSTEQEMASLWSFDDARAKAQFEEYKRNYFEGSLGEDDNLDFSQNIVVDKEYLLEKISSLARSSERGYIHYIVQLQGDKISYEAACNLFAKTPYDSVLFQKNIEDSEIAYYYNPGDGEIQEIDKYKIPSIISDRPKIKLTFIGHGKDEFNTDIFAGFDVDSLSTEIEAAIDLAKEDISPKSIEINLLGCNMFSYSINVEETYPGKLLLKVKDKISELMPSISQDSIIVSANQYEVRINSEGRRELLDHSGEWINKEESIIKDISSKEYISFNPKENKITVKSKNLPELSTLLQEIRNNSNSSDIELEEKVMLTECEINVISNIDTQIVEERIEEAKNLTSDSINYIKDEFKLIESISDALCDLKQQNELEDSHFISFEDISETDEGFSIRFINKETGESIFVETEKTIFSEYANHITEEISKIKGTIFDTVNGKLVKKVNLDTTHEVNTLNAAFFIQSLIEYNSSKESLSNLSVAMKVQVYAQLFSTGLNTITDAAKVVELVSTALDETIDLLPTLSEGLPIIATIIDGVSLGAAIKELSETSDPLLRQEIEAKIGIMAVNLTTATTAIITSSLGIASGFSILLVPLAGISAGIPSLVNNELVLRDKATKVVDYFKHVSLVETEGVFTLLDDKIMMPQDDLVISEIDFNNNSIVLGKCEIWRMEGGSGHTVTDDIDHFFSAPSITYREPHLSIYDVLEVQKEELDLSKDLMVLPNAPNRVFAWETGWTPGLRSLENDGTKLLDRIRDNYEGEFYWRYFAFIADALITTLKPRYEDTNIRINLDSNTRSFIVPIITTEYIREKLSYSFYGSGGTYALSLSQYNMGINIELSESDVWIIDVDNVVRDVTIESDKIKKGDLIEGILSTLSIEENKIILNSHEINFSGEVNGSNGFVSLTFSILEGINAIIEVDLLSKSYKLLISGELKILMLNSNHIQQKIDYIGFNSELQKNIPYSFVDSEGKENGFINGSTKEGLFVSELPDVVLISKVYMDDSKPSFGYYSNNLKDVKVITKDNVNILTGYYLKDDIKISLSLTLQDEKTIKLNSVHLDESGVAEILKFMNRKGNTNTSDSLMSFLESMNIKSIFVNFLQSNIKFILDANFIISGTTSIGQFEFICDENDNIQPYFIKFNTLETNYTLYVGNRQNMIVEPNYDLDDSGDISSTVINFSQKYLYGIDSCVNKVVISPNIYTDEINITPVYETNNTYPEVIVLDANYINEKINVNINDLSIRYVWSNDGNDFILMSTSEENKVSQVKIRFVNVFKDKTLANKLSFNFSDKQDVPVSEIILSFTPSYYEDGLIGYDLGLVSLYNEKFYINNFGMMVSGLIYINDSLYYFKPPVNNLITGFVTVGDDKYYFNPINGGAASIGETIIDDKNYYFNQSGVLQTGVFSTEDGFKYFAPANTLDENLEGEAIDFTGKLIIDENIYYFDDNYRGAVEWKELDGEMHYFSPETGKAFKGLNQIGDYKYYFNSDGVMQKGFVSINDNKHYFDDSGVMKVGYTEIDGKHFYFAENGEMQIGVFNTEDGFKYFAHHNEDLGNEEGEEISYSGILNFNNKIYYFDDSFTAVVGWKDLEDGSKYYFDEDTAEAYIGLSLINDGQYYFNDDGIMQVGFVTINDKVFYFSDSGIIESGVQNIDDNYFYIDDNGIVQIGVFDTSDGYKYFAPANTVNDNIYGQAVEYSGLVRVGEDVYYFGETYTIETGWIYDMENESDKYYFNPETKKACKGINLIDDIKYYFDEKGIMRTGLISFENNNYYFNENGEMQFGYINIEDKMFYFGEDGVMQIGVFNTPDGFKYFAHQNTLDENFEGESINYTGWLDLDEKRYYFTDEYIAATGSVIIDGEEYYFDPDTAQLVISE
# MazEF act = activators of E. coli MazEF toxin-antitoxin RNase; P0AE70; FAM/BHQ RNA-DNA oligo cleavage fluorescence, 5 h; activation, % at 20 µM; hit rate 0.32% among 350,000; AID 504720; in the data active means activation above about 50%
# Mtb hypoxia rep = Mtb hypoxia fluorescent reporter inhibition. AID 1159583. fluorescence inhibition, % (concentration not given with the values). M. tuberculosis hypoxia-regulated fluorescent reporter, fluorescence. hit rate 0.1% among 300,000; in the data active means fluorescence inhibition mostly above about 23%, no sharp cut-off; inactive means mostly below about 17%
# Active calls of the source: *; nt = no result given; + = active, no number.
SMILES,RN4220 kill,ugtP null kill,PfHsp40 rescue,TcdB GH inh,MazEF act,Mtb hypoxia rep
C[C@@H]1CN([C@H](C)CO)S(=O)(=O)c2ccc(C3=CCCC3)cc2O[C@@H]1CN(C)C(=O)c1ccccc1,nt,nt,nt,0,nt,nt
CCCCn1c(=O)[nH]c(=O)c2c1nc(-c1ccc(OC(F)F)c(OC)c1)n2C,1,5,-1,2,71*,1
O=C(/C=C/NCc1cccnc1)c1ccc(-c2ccccc2)cc1,-2,-3,114*,1,-8,0
CCOc1c2ccc(C(=O)NC(C)C3CCCCC3)cc2nn1CC (configuration not stated),10,1,nt,nt,nt,2
CCOC(=O)CSc1nc2cc(OC)ccc2cc1C#N,5,-1,1,nt,120*,-2
COc1ccccc1C(=O)Nc1sc2c(c1C#N)CCC2,2,1,-2,nt,80*,-3
CCOC(=O)C(NCc1ccc2c(c1)OCO2)(NC(=O)c1ccccc1)C(F)(F)F (configuration not stated),2,-3,45*,nt,-3,nt
CC1=CC2=NC(=O)/C(=C\c3ccc(-c4cccc(Cl)c4)o3)C(=N)N2O1,0,-7,3,0,84*,14
N#Cc1c2ccccc2nc2ccccc12,21,7,4,1,3,62*
Nc1nonc1-n1nnc(C(=O)NN=Cc2ccc(OCc3ccccc3F)cc2)c1CN1CCCCC1,4,1,nt,nt,nt,-2
CN(Cc1ccccc1F)C(=O)c1ccc(Oc2ccccc2)cc1,78,91*,16,1,-8,6
O=C(CSc1ccc(-c2ccccn2)nn1)NC1CCCC1,4,-3,221*,1,2,19
C[C@@H]1CN([C@@H](C)CO)C(=O)c2cc(C#CCc3ccccc3)cnc2O[C@H]1CN(C)C(=O)C1CCCCC1,nt,nt,nt,0,nt,nt
C[C@H]1COC(=O)[C@H](Cc2ccc(F)cc2)C/C=C\C[C@@H](CC(=O)N(CCO)Cc2ccccc2)C(=O)N1,nt,nt,55*,-1,4,nt
O=[N+]([O-])c1ccc(C2CCCCC2=NOCc2ccc(F)cc2)c([N+](=O)[O-])c1 (configuration not stated),3,-17,nt,nt,nt,17
COCC(=O)Nc1ccc2c(c1)C(=O)N(C)C[C@@H](OC)[C@H](C)CN(C)[C@H](C)CO2,nt,nt,nt,-1,nt,nt
CCCC#Cc1ccc2c(c1)O[C@H](CN(C)C(=O)C1CC1)[C@@H](C)CN([C@@H](C)CO)S2(=O)=O,nt,nt,nt,-1,nt,nt
O=C1Nc2ccccc2SC1=Cc1ccccc1,nt,nt,nt,1,-25,nt
O=C(C[C@@H]1C[C@H]2c3cc(NC(=O)c4ccc5c(c4)OCO5)ccc3O[C@H]2[C@@H](CO)O1)NCc1cc(F)ccc1F,nt,nt,nt,0,nt,nt
CCCCN(C)S(=O)(=O)c1cc(Br)cc2c1N(C(=O)C1CC1)CC2,9,-4,132*,nt,-4,5
CCCCCCCn1c2c(c(=N)c3ccccc31)CCC2,25,89*,0,2,23,6
Cc1nn(C(C)(C)C)c(OC(=O)c2cccs2)c1S(=O)(=O)c1ccccc1,0,12,67*,nt,2,-2
CC(C)CNC(=O)C(=O)NNC(=O)C1CCCCC1,0,-1,0,1,-5,3
CC(C)C[C@@]12C(=O)N(c3ccc(Br)cc3)C(=O)N1C(c1ccc(Br)cc1)C1C(=O)N(C(C)(C)C)C(=O)C12 (some centres not stated),-9,-37,nt,nt,nt,1
Nc1ncnc2c1nc(Sc1ccc(Cl)cc1)n2C1OC2COP(=O)(O)OC2C1O (configuration not stated),10,6,nt,nt,nt,-6
SMILES,RN4220 kill,ugtP null kill,PfHsp40 rescue,TcdB GH inh,MazEF act,Mtb hypoxia rep
Cc1cccc(S(=O)(=O)N2C[C@H](O)COC[C@@H]3O[C@@H](CC(=O)N4CCN(C)CC4)CC[C@H]32)c1,nt,nt,nt,0,nt,nt
Cn1c(S(=O)(=O)c2ccc([N+](=O)[O-])cc2)nc(Br)c1Br,98*,95*,-1,1,5,-3
CCOC(=O)C1C2COc3ccc(OC)cc3C2N2C(=O)CN(CCc3c[nH]c4ccccc34)C(=O)[C@@]12C (some centres not stated),9,11,nt,nt,nt,3
CC1=NN(c2ccc(C)cc2)C(=O)/C1=C/c1ccc(-c2cc([N+](=O)[O-])ccc2O)o1,39,85*,-2,0,0,15
CCN1/C(=C/c2sc(-c3ccccc3C)c[n+]2C)Sc2ccccc21,100*,101*,312*,4,22,nt
O=C(Cc1ccc(Cl)cc1)NNc1c(F)c(F)cc(F)c1F,15,9,0,1,-14,14
O=C(O)CCCN1C(=O)/C(=C\c2ccccc2OCc2ccccc2)SC1=S,27,16,1,-5,1,-1
O=C(Nc1cccnc1)Nc1cc(Cl)cc(Cl)c1,100*,99*,-2,0,-4,-5
CC1CCCCC1=NNc1ccc([N+](=O)[O-])cc1[N+](=O)[O-] (configuration not stated),4,4,nt,nt,nt,15
COC(=O)/C=C/C(=O)Nc1ccc(O)c(Cl)c1,4,-4,0,31*,6,22
O=C(NCCC(=O)N1CCCCC1)c1ccc(Br)cc1,2,3,0,0,-2,-1
NC(N)=NS(=O)(=O)c1ccc(NC(=S)NC(=O)c2ccccc2)cc1,93,+,6,1,2,3
CCOc1cc(NCc2ccccc2)c2ncn(C(C)C)c2c1,10,3,7,-4,4,9
O=C(Cc1cccnc1)N1CC2(C1)[C@@H](c1ccccc1)[C@@H](CO)N2C(=O)C1CC1,nt,nt,nt,-1,nt,nt
O=C(N/N=C\c1ccc(-c2ccc([N+](=O)[O-])cc2)o1)c1ccc2c(c1)OCO2,nt,nt,1,nt,86*,nt
CC(=O)N(c1ccccc1)c1c(F)c(F)c(F)c(F)c1F,6,6,34*,nt,2,16
CCOC(=O)CSc1nc2cc3c(cc2cc1C)OCO3,10,13,-2,2,-1,3
Cc1ccc2c(C)c3ccc4ccccc4c3c[n+]2c1,nt,nt,368*,11*,-6,nt
CCOC(=O)C1C2COc3ccccc3C2N2C(=O)c3cc(OC)c(OC)cc3NC(=O)[C@@]12C (some centres not stated),6,0,nt,nt,nt,-2
CCC(=O)NNC(=S)NC(=O)c1ccc(C)cc1,16,13,69*,2,-18,2
CCC(=O)N1CC[C@@H]2[C@H]1c1cc(-c3ccccc3)ccc1N(C)[C@@H]2CO,nt,nt,nt,1,nt,nt
CCC(=O)N1CC[C@@H]2[C@H]1c1cc(-c3ccccc3)ccc1N(C)[C@H]2CO,nt,nt,nt,12*,nt,nt
C[C@@H]1CN([C@@H](C)CO)C(=O)c2ccccc2-c2ccccc2CO[C@H]1CN(C)S(=O)(=O)c1ccc(C#N)cc1,nt,nt,nt,1,nt,nt
O=[N+]([O-])c1cnc(Sc2ccncn2)c([N+](=O)[O-])c1,nt,nt,nt,0,0,nt
CCOc1cc(C=NNC(=O)C(=O)NCCCOC(C)C)cc(Br)c1O,1,-1,nt,nt,nt,13
